# Laboratory results: publication PMC11006913
# Where a chain is given by its changes, count along the chain named.
# Columns and labels:
# Assay in all cases: PBM; 200 nM protein, PBS
# Details in all cases: dsDNA, one strand shown
# PAX4 [1] = molecular target: T1, PAX4 (Homo sapiens, UniProt O43316 9-242, R200K)
# T1 sequence: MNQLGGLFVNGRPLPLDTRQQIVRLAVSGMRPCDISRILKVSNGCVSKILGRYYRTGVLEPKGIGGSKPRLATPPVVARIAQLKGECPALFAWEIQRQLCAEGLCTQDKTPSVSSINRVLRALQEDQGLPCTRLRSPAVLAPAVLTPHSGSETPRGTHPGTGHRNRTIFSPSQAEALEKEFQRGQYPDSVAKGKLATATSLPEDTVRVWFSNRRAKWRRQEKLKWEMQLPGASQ
# PAX4 [2] = molecular target: T2, PAX4 (Homo sapiens, UniProt O43316 9-242)
# T2 sequence: T1 sequence with K192R
# PAX4 [3] = molecular target: T3, PAX4 (Homo sapiens, UniProt O43316 9-242, R200Q)
# T3 sequence: T1 sequence with K192Q
# PAX4 [4] = molecular target: T4, PAX4 (Homo sapiens, UniProt O43316 9-242, F177V)
# T4 sequence: T1 sequence with F169V, K192R
# HOXA2 [5] = molecular target: HOXA2 (Homo sapiens, UniProt O43364 129-215, R185T)
# HOXA2 [6] = molecular target: HOXA2 (Homo sapiens, UniProt O43364 129-215, R185K)
# PAX4 [7] = molecular target: T5, PAX4 (Homo sapiens, UniProt O43316 9-242, F177Y)
# T5 sequence: T1 sequence with F169Y, K192R
# PAX4 [8] = molecular target: T6, PAX4 (Homo sapiens, UniProt O43316 9-242, R227W)
# T6 sequence: T1 sequence with K192R, R219W
# HOXA2 [9] = molecular target: HOXA2 (Homo sapiens, UniProt O43364 129-215, Y150S)
# HOXA2 [10] = molecular target: HOXA2 (Homo sapiens, UniProt O43364 129-215)
# HOXD13 [11] = molecular target: HOXD13 (Homo sapiens, UniProt P35453 263-343, T313R)
# HOXD13 [12] = molecular target: HOXD13 (Homo sapiens, UniProt P35453 263-343)
# HOXD13 [13] = molecular target: HOXD13 (Homo sapiens, UniProt P35453 263-343, T313A)
# PITX2 = PITX2 (Homo sapiens, UniProt Q99697 72-157)
# Sequence of HOXA2 (Homo sapiens, UniProt O43364 129-215, Y150S) (O43364 129-215 Y150S): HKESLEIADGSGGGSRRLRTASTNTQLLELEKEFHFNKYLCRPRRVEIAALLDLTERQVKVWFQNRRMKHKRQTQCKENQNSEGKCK
# Sequence of HOXA2 (Homo sapiens, UniProt O43364 129-215, R185T) (O43364 129-215 R185T): as the sequence (O43364 129-215 Y150S) above, with S22Y, R57T counted along it
# Sequence of HOXA2 (Homo sapiens, UniProt O43364 129-215, R185K) (O43364 129-215 R185K): as the sequence (O43364 129-215 Y150S) above, with S22Y, R57K counted along it
# Sequence of HOXA2 (Homo sapiens, UniProt O43364 129-215) (O43364 129-215): as the sequence (O43364 129-215 Y150S) above, with S22Y counted along it
# Sequence of HOXD13 (Homo sapiens, UniProt P35453 263-343, T313A) (P35453 263-343 T313A): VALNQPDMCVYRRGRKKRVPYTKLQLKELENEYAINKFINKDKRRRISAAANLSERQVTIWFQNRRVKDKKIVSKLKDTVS
# Sequence of HOXD13 (Homo sapiens, UniProt P35453 263-343, T313R) (P35453 263-343 T313R): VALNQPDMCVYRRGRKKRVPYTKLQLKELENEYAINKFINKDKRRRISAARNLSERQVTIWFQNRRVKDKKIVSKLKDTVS
# Sequence of HOXD13 (Homo sapiens, UniProt P35453 263-343) (P35453 263-343): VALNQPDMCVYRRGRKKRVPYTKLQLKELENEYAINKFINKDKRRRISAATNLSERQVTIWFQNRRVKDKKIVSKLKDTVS
Sequence,binding signal (PAX4 [1]),binding signal (PAX4 [2]),binding signal (PAX4 [3]),binding signal (PAX4 [4]),binding signal (HOXA2 [5]),binding signal (HOXA2 [6]),binding signal (PAX4 [7]),binding signal (PAX4 [8]),binding signal (HOXA2 [9]),binding signal (HOXA2 [10]),binding signal (HOXD13 [11]),binding signal (HOXD13 [12]),binding signal (HOXD13 [13]),binding signal (PITX2)
AGTGATTA,"11.1 upbm affinity estimate (log intensity, higher = more binding, comparable within an allelic series)","11.4 upbm affinity estimate (log intensity, higher = more binding, comparable within an allelic series)","11.1 upbm affinity estimate (log intensity, higher = more binding, comparable within an allelic series)","10.3 upbm affinity estimate (log intensity, higher = more binding, comparable within an allelic series)",,,,,,,,,,
GGCTTCCA,"9.19 upbm affinity estimate (log intensity, higher = more binding, comparable within an allelic series)","9.03 upbm affinity estimate (log intensity, higher = more binding, comparable within an allelic series)","9.42 upbm affinity estimate (log intensity, higher = more binding, comparable within an allelic series)","9.33 upbm affinity estimate (log intensity, higher = more binding, comparable within an allelic series)","7.05 upbm affinity estimate (log intensity, higher = more binding, comparable within an allelic series)","10.4 upbm affinity estimate (log intensity, higher = more binding, comparable within an allelic series)","9.37 upbm affinity estimate (log intensity, higher = more binding, comparable within an allelic series)","9.41 upbm affinity estimate (log intensity, higher = more binding, comparable within an allelic series)","10.5 upbm affinity estimate (log intensity, higher = more binding, comparable within an allelic series)","7.18 upbm affinity estimate (log intensity, higher = more binding, comparable within an allelic series)",,,,
CAAGCCCC,"9.27 upbm affinity estimate (log intensity, higher = more binding, comparable within an allelic series)","9.32 upbm affinity estimate (log intensity, higher = more binding, comparable within an allelic series)","9.37 upbm affinity estimate (log intensity, higher = more binding, comparable within an allelic series)","9.26 upbm affinity estimate (log intensity, higher = more binding, comparable within an allelic series)",,,"9.29 upbm affinity estimate (log intensity, higher = more binding, comparable within an allelic series)","9.3 upbm affinity estimate (log intensity, higher = more binding, comparable within an allelic series)",,,"9.5 upbm affinity estimate (log intensity, higher = more binding, comparable within an allelic series)","9.54 upbm affinity estimate (log intensity, higher = more binding, comparable within an allelic series)","9.61 upbm affinity estimate (log intensity, higher = more binding, comparable within an allelic series)",
GTACGTAA,"10.4 upbm affinity estimate (log intensity, higher = more binding, comparable within an allelic series)","10.6 upbm affinity estimate (log intensity, higher = more binding, comparable within an allelic series)","10.6 upbm affinity estimate (log intensity, higher = more binding, comparable within an allelic series)",,,,,,,,,,,
CGGAGGGC,"9.09 upbm affinity estimate (log intensity, higher = more binding, comparable within an allelic series)","9.28 upbm affinity estimate (log intensity, higher = more binding, comparable within an allelic series)","9.19 upbm affinity estimate (log intensity, higher = more binding, comparable within an allelic series)","9.08 upbm affinity estimate (log intensity, higher = more binding, comparable within an allelic series)","7.21 upbm affinity estimate (log intensity, higher = more binding, comparable within an allelic series)","10.3 upbm affinity estimate (log intensity, higher = more binding, comparable within an allelic series)","9 upbm affinity estimate (log intensity, higher = more binding, comparable within an allelic series)","9.1 upbm affinity estimate (log intensity, higher = more binding, comparable within an allelic series)","10.3 upbm affinity estimate (log intensity, higher = more binding, comparable within an allelic series)","7.24 upbm affinity estimate (log intensity, higher = more binding, comparable within an allelic series)",,,,"7.96 upbm affinity estimate (log intensity, higher = more binding, comparable within an allelic series)"
